The test can be described thus: viability loss in HEK293T cells – cell-based, CellTiter-Glo luminescence, dry powder, set 6, cytotoxicity control, dose response (AID 651949).

Each structure is given as a SMILES string. Potency and affinity values are given separately. The source made the active and inactive calls.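 The calls were made as follows: active = compounds lowering cell ATP signal whose fitted half-maximal concentration is at most twice the top tested dose; inconclusive = flat curve with 30 to 70% signal loss, or poor fit; inactive = the rest.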

With `Clc1ccc(-c2nnc(SCc3ccccc3)o2)cc1`, the compound was classed as inactive. `c1ccc(CSc2nnc(-c3ccccc3)o2)cc1`: the call was inactive.
